Results: ChEMBL document CHEMBL2218924, “A broad activity screen in support of a chemogenomic map for kinase signalling research and drug discovery” (Biochem J, 2013)

Assays:
[1] = target: Focal adhesion kinase 1 (Homo sapiens) (UniProt Q05397); conditions: at 10 µM
[2] = target: Fibroblast growth factor receptor 2 (Homo sapiens) (UniProt P21802); conditions: at 1 µM
[3] = target: Fibroblast growth factor receptor 2 (Homo sapiens) (UniProt P21802); conditions: at 10 µM
[4] = target: Fibroblast growth factor receptor 3 (Homo sapiens) (UniProt P22607); conditions: at 1 µM
[5] = target: Fibroblast growth factor receptor 3 (Homo sapiens) (UniProt P22607); conditions: at 10 µM
[6] = target: Fibroblast growth factor receptor 4 (Homo sapiens) (UniProt P22455); conditions: at 1 µM
[7] = target: Fibroblast growth factor receptor 4 (Homo sapiens) (UniProt P22455); conditions: at 10 µM
[8] = target: Tyrosine-protein kinase Fer (Homo sapiens) (UniProt P16591); conditions: at 1 µM
[9] = target: Tyrosine-protein kinase Fer (Homo sapiens) (UniProt P16591); conditions: at 10 µM
[10] = target: Tyrosine-protein kinase Fgr (Homo sapiens) (UniProt P09769); conditions: at 1 µM
[11] = target: Tyrosine-protein kinase Fgr (Homo sapiens) (UniProt P09769); conditions: at 10 µM
[12] = target: Vascular endothelial growth factor receptor 1 (Homo sapiens) (UniProt P17948); conditions: at 1 µM
[13] = target: Vascular endothelial growth factor receptor 1 (Homo sapiens) (UniProt P17948); conditions: at 10 µM
[14] = target: Receptor-type tyrosine-protein kinase FLT3 (Homo sapiens) (UniProt P36888); conditions: at 10 µM
[15] = target: Vascular endothelial growth factor receptor 3 (Homo sapiens) (UniProt P35916); conditions: at 1 µM
[16] = target: Tyrosine-protein kinase Fes/Fps (Homo sapiens) (UniProt P07332); conditions: at 1 µM
[17] = target: Tyrosine-protein kinase Fes/Fps (Homo sapiens) (UniProt P07332); conditions: at 10 µM
[18] = target: Receptor-type tyrosine-protein kinase FLT3 (Homo sapiens) (UniProt P36888); conditions: at 1 µM
[19] = target: Fibroblast growth factor receptor 1 (Homo sapiens) (UniProt P11362); conditions: at 10 µM
[20] = target: Fibroblast growth factor receptor 1 (Homo sapiens) (UniProt P11362); conditions: at 1 µM

Chain of Receptor-type tyrosine-protein kinase FLT3 (Homo sapiens) (P36888 whole entry): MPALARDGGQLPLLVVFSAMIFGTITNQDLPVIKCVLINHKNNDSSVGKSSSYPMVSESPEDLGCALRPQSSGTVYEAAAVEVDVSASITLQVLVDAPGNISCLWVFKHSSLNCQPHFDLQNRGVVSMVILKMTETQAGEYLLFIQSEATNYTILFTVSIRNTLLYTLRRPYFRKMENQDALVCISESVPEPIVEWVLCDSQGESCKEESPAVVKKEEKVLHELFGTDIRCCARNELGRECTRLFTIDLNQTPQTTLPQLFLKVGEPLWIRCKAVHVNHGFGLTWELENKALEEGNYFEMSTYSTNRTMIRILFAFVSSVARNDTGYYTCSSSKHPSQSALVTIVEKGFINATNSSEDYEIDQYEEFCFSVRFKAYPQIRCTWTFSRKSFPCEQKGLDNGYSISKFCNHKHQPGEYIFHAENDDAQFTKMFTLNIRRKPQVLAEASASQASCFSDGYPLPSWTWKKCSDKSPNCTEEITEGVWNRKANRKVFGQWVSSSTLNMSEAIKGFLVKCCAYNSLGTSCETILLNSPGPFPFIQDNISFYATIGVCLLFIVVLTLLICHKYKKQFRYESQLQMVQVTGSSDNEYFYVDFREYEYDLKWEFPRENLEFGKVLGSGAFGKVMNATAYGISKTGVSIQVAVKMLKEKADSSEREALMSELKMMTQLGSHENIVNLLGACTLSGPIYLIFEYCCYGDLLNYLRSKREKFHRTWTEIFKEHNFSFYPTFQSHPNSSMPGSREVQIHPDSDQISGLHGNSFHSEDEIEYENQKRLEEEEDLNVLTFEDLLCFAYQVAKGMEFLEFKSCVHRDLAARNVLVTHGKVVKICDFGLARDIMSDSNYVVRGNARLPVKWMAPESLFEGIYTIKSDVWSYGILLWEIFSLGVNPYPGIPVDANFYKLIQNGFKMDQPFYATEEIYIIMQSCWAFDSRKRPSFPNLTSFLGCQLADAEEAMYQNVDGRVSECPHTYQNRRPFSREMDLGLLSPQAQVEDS
Chain of Fibroblast growth factor receptor 2 (Homo sapiens) (P21802 22-821 limits assumed): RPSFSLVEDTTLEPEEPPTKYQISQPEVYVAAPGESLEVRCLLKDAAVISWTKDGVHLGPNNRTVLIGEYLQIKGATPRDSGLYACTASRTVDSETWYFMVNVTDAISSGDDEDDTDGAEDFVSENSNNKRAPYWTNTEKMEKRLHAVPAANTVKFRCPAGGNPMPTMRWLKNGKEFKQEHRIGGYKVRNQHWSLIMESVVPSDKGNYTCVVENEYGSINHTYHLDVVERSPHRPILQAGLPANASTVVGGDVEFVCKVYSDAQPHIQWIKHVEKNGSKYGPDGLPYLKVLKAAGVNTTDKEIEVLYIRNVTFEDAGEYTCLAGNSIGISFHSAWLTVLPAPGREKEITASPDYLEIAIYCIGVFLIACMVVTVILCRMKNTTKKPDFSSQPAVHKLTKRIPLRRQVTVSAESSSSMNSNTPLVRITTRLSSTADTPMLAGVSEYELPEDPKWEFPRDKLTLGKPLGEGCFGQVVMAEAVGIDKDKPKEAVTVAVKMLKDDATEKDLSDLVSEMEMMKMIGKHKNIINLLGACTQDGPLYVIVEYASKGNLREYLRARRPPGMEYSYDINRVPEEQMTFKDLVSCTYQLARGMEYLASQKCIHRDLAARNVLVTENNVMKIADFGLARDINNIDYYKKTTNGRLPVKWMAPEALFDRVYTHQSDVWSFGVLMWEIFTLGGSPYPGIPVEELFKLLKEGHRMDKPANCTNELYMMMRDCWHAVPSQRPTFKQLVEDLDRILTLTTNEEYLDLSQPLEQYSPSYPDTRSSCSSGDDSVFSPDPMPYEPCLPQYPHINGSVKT
Chain of Fibroblast growth factor receptor 1 (Homo sapiens) (P11362 22-822 limits assumed): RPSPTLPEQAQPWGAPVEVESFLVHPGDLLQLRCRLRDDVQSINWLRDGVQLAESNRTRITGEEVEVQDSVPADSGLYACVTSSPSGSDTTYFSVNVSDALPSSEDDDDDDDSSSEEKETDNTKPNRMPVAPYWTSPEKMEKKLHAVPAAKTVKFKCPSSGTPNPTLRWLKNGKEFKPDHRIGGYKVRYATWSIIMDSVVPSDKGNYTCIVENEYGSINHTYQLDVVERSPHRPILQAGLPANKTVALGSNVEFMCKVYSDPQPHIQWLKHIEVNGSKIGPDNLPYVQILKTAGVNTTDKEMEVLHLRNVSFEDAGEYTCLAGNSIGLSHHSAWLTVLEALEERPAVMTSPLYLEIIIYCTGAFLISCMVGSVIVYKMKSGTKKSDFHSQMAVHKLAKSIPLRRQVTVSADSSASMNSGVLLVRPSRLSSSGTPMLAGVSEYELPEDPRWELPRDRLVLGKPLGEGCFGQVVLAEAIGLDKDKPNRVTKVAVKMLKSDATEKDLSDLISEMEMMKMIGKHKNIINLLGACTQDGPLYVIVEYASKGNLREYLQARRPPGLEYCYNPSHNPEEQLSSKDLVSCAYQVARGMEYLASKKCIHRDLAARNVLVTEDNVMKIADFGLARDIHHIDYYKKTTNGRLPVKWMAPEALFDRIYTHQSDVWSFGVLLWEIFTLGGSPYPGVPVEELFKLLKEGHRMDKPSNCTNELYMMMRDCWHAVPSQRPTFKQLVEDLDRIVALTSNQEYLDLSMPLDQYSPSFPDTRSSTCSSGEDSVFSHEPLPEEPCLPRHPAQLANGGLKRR
Chain of Vascular endothelial growth factor receptor 1 (Homo sapiens) (P17948 whole entry): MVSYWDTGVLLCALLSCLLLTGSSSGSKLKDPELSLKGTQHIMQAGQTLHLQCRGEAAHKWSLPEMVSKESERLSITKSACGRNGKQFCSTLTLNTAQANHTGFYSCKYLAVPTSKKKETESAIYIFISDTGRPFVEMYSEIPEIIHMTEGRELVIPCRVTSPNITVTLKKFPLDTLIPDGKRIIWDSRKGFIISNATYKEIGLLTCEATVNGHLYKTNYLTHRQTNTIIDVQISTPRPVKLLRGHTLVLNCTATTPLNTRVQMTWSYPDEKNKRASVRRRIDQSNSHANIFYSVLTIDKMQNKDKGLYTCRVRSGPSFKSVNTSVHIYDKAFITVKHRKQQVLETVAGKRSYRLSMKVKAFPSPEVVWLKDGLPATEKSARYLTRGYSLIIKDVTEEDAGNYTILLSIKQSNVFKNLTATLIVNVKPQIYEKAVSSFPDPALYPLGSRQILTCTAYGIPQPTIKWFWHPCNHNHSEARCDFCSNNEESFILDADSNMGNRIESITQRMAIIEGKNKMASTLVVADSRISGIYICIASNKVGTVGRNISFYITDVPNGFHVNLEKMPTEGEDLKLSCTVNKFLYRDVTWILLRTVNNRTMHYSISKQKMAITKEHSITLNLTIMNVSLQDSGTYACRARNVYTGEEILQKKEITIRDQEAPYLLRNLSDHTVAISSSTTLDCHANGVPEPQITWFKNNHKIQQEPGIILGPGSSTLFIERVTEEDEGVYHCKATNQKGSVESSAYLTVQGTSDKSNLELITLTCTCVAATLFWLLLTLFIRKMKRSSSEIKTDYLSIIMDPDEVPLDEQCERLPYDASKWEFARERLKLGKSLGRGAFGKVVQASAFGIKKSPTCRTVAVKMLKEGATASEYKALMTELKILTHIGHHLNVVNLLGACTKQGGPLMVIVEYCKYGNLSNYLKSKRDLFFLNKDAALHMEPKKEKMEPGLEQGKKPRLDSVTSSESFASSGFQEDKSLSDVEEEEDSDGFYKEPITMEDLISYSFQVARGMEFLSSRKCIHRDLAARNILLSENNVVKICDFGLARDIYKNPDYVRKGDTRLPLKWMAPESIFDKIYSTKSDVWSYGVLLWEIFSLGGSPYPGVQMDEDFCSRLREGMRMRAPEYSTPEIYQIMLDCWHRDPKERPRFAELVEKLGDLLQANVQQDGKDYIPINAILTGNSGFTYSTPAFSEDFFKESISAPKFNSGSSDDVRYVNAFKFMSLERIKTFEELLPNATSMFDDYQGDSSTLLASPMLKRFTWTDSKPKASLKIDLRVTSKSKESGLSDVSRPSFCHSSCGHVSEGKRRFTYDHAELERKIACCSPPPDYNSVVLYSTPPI
Chain of Focal adhesion kinase 1 (Homo sapiens) (Q05397 2-1052 limits assumed): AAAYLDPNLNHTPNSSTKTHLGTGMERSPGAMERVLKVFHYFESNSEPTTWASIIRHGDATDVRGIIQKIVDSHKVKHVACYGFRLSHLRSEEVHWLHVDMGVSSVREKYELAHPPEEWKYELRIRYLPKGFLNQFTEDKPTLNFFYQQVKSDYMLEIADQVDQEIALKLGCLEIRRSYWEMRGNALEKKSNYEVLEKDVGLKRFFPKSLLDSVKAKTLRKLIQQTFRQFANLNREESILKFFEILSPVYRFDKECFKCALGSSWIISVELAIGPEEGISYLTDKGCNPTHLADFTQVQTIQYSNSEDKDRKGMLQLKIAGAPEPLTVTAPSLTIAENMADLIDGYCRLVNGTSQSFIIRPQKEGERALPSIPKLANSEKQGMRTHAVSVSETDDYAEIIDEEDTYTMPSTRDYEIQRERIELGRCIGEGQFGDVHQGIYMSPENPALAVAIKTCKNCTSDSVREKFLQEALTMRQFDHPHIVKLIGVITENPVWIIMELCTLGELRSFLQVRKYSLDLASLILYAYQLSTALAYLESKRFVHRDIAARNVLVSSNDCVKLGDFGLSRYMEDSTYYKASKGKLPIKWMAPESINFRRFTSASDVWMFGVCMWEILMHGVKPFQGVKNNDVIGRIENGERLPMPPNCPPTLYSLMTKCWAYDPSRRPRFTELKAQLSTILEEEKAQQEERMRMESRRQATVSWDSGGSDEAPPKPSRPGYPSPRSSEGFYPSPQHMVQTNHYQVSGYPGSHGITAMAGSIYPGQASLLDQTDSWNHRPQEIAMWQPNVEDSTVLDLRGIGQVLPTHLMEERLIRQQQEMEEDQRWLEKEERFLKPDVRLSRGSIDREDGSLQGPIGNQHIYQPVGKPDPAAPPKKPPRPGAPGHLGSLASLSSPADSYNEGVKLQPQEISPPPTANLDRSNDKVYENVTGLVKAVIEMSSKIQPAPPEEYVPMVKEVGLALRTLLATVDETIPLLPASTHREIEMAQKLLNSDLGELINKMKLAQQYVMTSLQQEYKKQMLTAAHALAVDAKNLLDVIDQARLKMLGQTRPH

With `Nc1nc(Nc2ccc(S(N)(=O)=O)cc2)nn1C(=O)c1c(F)cccc1F` the residual activity [1] was 52%, the residual activity [2] was 36% and the residual activity [3] was 7%. The residual activity [4] was 29%, the residual activity [5] was 4% and the residual activity [6] was 99%. For the same compound, the residual activity [7] was 66%, the residual activity [8] was 101% and the residual activity [9] was 55%. For the same compound, the residual activity [10] was 63%, the residual activity [11] was 20% and the residual activity [12] was 18%. For the same compound, the residual activity [13] was 2%, the residual activity [14] was 5% and the residual activity [15] was 1%.
In the case of `O=C(CCCc1ccc(-c2ccccc2F)cc1)Nc1ccc(O)cc1`, the residual activity [1] is reported as 112%, the residual activity [2] is reported as 99% and the residual activity [3] is reported as 99%. For the same compound, the residual activity [8] was 109%, the residual activity [9] was 91% and the residual activity [16] was 107%. It also gave a residual activity [17] of 100%, a residual activity [10] of 93% and a residual activity [11] of 92%. The residual activity [12] was 109%, the residual activity [13] was 100% and the residual activity [18] was 101%. For the same compound, the residual activity [14] was 87% and the residual activity [15] was 101%.
In the case of `COc1ccc(Cl)cc1NC(=O)Nc1cc(C)nc2ccccc12`, the residual activity [1] is reported as 64%, the residual activity [17] is reported as 94% and the residual activity [10] is reported as 99%. For the same compound, the residual activity [11] was 82%, the residual activity [12] was 96% and the residual activity [13] was 91%.
With `O=C1Nc2ccccc2/C1=C\c1c(Cl)[nH]c2ccccc12` the residual activity [1] was 85%, the residual activity [2] was 119% and the residual activity [3] was 79%. The residual activity [9] was 67%, the residual activity [16] was 99% and the residual activity [17] was 78%. It also gave a residual activity [11] of 64%, a residual activity [13] of 38% and a residual activity [14] of 55%. The residual activity [15] was 64%.
Compound `O=S(=O)(c1cccc2cnccc12)N1CCCNCC1` has a residual activity [19] of 81%.
In the case of `COc1cc2nccc(Oc3ccc(NC(=O)Nc4cc(C)on4)c(Cl)c3)c2cc1OC`, the residual activity [1] is reported as 35%, the residual activity [2] is reported as 25% and the residual activity [3] is reported as 5%. It also gave a residual activity [5] of 28%, a residual activity [6] of 76% and a residual activity [7] of 31%. It also gave a residual activity [16] of 78%, a residual activity [17] of 46% and a residual activity [10] of 8%. For the same compound, the residual activity [11] was 4% and the residual activity [15] was -1%.
In the case of `COc1cc2ncnc(Nc3cccc(Cl)c3)c2cc1OC`, the residual activity [19] is reported as 32%, the residual activity [2] is reported as 101% and the residual activity [3] is reported as 66%. The residual activity [4] was 104%, the residual activity [5] was 74% and the residual activity [8] was 113%. For the same compound, the residual activity [9] was 105%, the residual activity [16] was 119% and the residual activity [17] was 86%. For the same compound, the residual activity [10] was 52%, the residual activity [11] was 12% and the residual activity [12] was 60%. The residual activity [13] was 16%, the residual activity [18] was 111% and the residual activity [14] was 52%. For the same compound, the residual activity [15] was 47%.
Work on `CCOc1nc(NC(=O)Cc2cc(OC)ccc2OC)cc(N)c1C#N` yielded a residual activity [2] of 100%.
`CN([C@@H](Cc1ccc(OS(=O)(=O)c2cccc3cnccc23)cc1)C(=O)N1CCN(c2ccccc2)CC1)S(=O)(=O)c1cccc2cnccc12` gave a residual activity [19] of 58%, a residual activity [5] of 58% and a residual activity [14] of 76%.
`COc1cc2c(cc1OC)-c1n[nH]c(Nc3cccc(F)c3)c1C2` gave a residual activity [4] of 111%, a residual activity [5] of 67% and a residual activity [6] of 117%. For the same compound, the residual activity [7] was 101%, the residual activity [8] was 100% and the residual activity [9] was 82%. For the same compound, the residual activity [17] was 59%, the residual activity [10] was 20% and the residual activity [11] was 4%. The residual activity [18] was 47% and the residual activity [14] was 5%.
`CCN1/C(=C/C(C)=O)Sc2ccc(OC)cc21` gave a residual activity [11] of 73%, a residual activity [13] of 81% and a residual activity [18] of 64%. The residual activity [14] was 39%.
With `Nc1n[nH]c2nc3ccccc3nc12` the residual activity [1] was 83%, the residual activity [2] was 122% and the residual activity [3] was 84%. For the same compound, the residual activity [6] was 120%, the residual activity [8] was 90% and the residual activity [9] was 90%. The residual activity [16] was 95%, the residual activity [17] was 87% and the residual activity [10] was 100%. For the same compound, the residual activity [11] was 87%, the residual activity [12] was 89% and the residual activity [13] was 66%. For the same compound, the residual activity [18] was 70%, the residual activity [14] was 45% and the residual activity [15] was 79%.
`O=C1NC(=O)C(c2cn(CCCO)c3ncccc23)=C1c1cnccn1` was tested, and the residual activity [20] was 80%, the residual activity [19] was 68% and the residual activity [2] was 91%. For the same compound, the residual activity [3] was 81%, the residual activity [8] was 89% and the residual activity [9] was 94%. It also gave a residual activity [10] of 95%, a residual activity [11] of 97% and a residual activity [12] of 41%. It also gave a residual activity [13] of 46%, a residual activity [18] of 57% and a residual activity [14] of 51%. For the same compound, the residual activity [15] was 28%.
Work on `COc1ccc2c(c1)c(C1=C(c3c[nH]c4ccccc34)C(=O)NC1=O)cn2CCCN(C)C` yielded a residual activity [20] of 38%, a residual activity [19] of 3% and a residual activity [2] of 72%. It also gave a residual activity [3] of 18%, a residual activity [4] of 63% and a residual activity [5] of 13%. It also gave a residual activity [6] of 120%, a residual activity [8] of 102% and a residual activity [9] of 58%. It also gave a residual activity [16] of 96%, a residual activity [17] of 26% and a residual activity [11] of 33%. The residual activity [12] was 2%, the residual activity [13] was 0% and the residual activity [18] was 21%. The residual activity [14] was 0% and the residual activity [15] was 2%.
With `CCCC(=O)Oc1ccc2[nH]c(C(=O)c3cc4ccccc4[nH]3)cc2c1` the residual activity [1] was 79%, the residual activity [2] was 97% and the residual activity [3] was 108%. For the same compound, the residual activity [6] was 125%, the residual activity [7] was 86% and the residual activity [8] was 107%. It also gave a residual activity [9] of 98%, a residual activity [16] of 104% and a residual activity [17] of 81%. It also gave a residual activity [10] of 97%, a residual activity [11] of 82% and a residual activity [12] of 83%. For the same compound, the residual activity [13] was 86%, the residual activity [18] was 73% and the residual activity [14] was 50%. For the same compound, the residual activity [15] was 73%.
For `Nc1ncnc2[nH]nc(Nc3ccc(F)cc3)c12`, the residual activity [2] was 91%, the residual activity [3] was 60% and the residual activity [4] was 113%. The residual activity [6] was 98%, the residual activity [8] was 98% and the residual activity [9] was 99%. For the same compound, the residual activity [16] was 98%, the residual activity [10] was 56% and the residual activity [11] was 18%. It also gave a residual activity [13] of 35%, a residual activity [18] of 114% and a residual activity [14] of 94%. For the same compound, the residual activity [15] was 80%.
